SNCA viab count: cell viability loss counter-screen. Potency, µM (top dose mostly 57.1 µM), hits mostly cytotoxic. actives 0.12% (n = 150,000). HEK-293-SNCA-luc viability, GF-AFC fluorescence, 24 h. AID 1671193; note: nearly all actives have a fitted effect of over 30% in size
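HEK-293-SNCA-luc cells (1500/well) plated 24 h, then exposed 24 h to a dilution series; GF-AFC added 30 min at 37C, fluorescence 405/540 nm; normalised to medium-only and DMSO wells, Hill fit.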
IP6K1 inh: blocks human inositol hexakisphosphate kinase 1. actives 0.81% (n = 140,000). IP6K1 kinase, ADP-Glo luminescence, 2 h; active compounds read low. activity change, % (series mostly up to about 58 µM). Q92551; in the data active = activity change below about -25%
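ADP-Glo luminescence measures ADP made by human IP6K1 during a 2 h RT reaction with ATP/IP6 (mix at 1.3 mM/130 uM); top library doses 57.5 and 19.1 uM final.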
NIH3T3 tox: kills NIH 3T3 cells | Potency, µM (titrated, usually from 96.7 µM), usual class: inhibitors | NIH 3T3 viability, CellTiter-Glo ATP luminescence, 48-72 h | actives 4.3% (n = 94,000); note: nearly all actives have a fitted effect of over 55% in size
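Cytotoxicity was measured by CellTiter-Glo ATP luminescence after 48 or 72 h compound exposure at 37 °C. Mouse NIH 3T3 fibroblasts were seeded at 400 cells/well and dosed by 23 nL pin transfer.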
FLuc inh-1: inhibitors of firefly (Photinus pyralis) luciferase; Potency, µM (highest dose often 115 µM), usual class: inhibitors; P08659; purified P. pyralis luciferase, luminescence, biochemical; actives 2.5% (n = 76,000); note: nearly all actives have a fitted effect of over 65% in size
Target sequence (P08659 whole entry, looked up): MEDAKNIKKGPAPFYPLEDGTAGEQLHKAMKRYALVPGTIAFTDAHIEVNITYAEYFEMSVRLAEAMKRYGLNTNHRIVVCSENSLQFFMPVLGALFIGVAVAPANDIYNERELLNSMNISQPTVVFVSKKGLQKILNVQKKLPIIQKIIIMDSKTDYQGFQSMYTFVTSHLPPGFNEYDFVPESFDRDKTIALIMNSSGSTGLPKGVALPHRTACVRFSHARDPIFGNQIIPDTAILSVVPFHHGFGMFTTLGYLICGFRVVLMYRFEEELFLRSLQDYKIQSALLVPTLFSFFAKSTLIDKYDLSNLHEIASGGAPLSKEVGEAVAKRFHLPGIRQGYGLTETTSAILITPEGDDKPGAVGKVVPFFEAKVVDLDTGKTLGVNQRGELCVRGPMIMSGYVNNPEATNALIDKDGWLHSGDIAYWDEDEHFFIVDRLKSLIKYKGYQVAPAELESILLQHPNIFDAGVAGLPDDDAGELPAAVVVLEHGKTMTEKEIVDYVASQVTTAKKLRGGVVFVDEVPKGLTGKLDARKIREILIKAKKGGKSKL
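Inhibitors were tested against purified firefly luciferase in a biochemical, low-substrate format (both substrates at 10uM) and luminescence measured with a CCD imager.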
SNCA expr inhib: reduces expression of the alpha-synuclein gene | actives 0.17% (n = 140,000) | HEK-293 SNCA-luciferase knock-in, luminescence, 24 h | Potency, µM (top dose mostly 57.2 µM), hits mostly inhibitors; note: nearly all actives have a fitted effect of over 45% in size
HEK293 tox: kills HEK 293 cells; HEK 293 viability, ATP luminescence (CellTiter-Glo), 48-72 h; Potency, µM (series often up to 115 µM), usual class: inhibitors; actives 6.6% (n = 94,000); note: nearly all actives have a fitted effect of over 60% in size
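Cytotoxicity was scored by loss of ATP-coupled luminescence (CellTiter-Glo) in HEK 293 cells. Compound treatment ran 48 or 72 hr at 37 degree Celsius, 5% CO2, 95% humidity.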
FLuc SDR -ATP: firefly luciferase binding stabilization, ATP absent; actives 7.8% (n = 1,300); shares compounds with FLuc inh-1; Potency, µM (highest dose often 32.7 µM), hits mostly activators; Purified FLuc-C-HiBiT, Nano-Glo HiBiT luminescence, no ATP; AID 1963318; note: nearly all actives have a fitted effect of over 55% in size
FLuc SDR ATP: binders stabilizing firefly luciferase, plus ATP | actives 8.7% (n = 1,300) | AID 1963319 | Potency, µM (doses to about 32.7 µM), usual class: activators | purified FLuc-C-HiBiT + ATP, HiBiT complementation luminescence | shares compounds with FLuc inh-1;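 note: signal reports ligand binding via conformational change of the enzyme rather than luciferase catalysis; nearly all actives have a fitted effect of over 55% in size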
FLuc inh-2: firefly luciferase enzyme inhibition; actives 42% (n = 1,300); purified FLuc-C-HiBiT enzyme, luciferin luminescence; Potency, µM (titrated, usually from 32.7 µM), actives largely listed as inhibitors; shares compounds with FLuc inh-1; note: nearly all actives have a fitted effect of over 70% in size
Of the large screens only hits and unclear results are named; the others gave an inactive call (follow-up assays come after a bar, where shown). Only some compounds are listed: those with a hit (about 7.3% of all), similar ones and a draw of the others. Unless noted, calls come from the whole dose curve; as a rule, active = well fitted curve in the direction sought with a large enough effect; inconclusive = small, poorly fitted or top-dose-only effect, or another doubt; inactive = no such curve, though single readings can be large; an effect the other way counts as inactive or inconclusive.

Cc1ccn2c(Nc3ccc(C(C)C)cc3)c(-c3cccs3)nc2c1	none (no result: NIH3T3 tox, FLuc inh-1, HEK293 tox) | FLuc SDR -ATP inactive | FLuc SDR ATP inactive | FLuc inh-2 inconclusive
CC(C(=O)N1CC(c2noc(COc3ccccc3)n2)C1)c1ccccc1 (centres undefined)	NIH3T3 tox inconclusive, HEK293 tox inconclusive (no result: FLuc inh-1)
Cc1ccc(OCC(=O)Nc2cccc(C(=O)OCc3cc(=O)n4nc(C)sc4n3)c2)cc1	none (no result: NIH3T3 tox, FLuc inh-1, HEK293 tox) | FLuc SDR -ATP inactive | FLuc SDR ATP inconclusive | FLuc inh-2 inconclusive
Cc1c(Cl)cccc1Nc1ncncc1-c1nc(-c2ccccc2)no1	none
COc1ccc2c(c1)CN(C(=O)COCc1ccccc1)CC[C@H]1COC(=O)N21	none
OC[C@@H]1O[C@H](CN(Cc2cccc(Cl)c2)Cc2cccc(Cl)c2)C(N2CCOCC2)[C@@H]1O (some centres undefined)	none
CCOC(=O)N[C@H]1[C@H](OC(=O)Nc2ccccc2)[C@@H]2O[C@H]1c1ccccc12	NIH3T3 tox inconclusive, HEK293 tox inconclusive (no result: FLuc inh-1)
CCOC(=O)C1CCCN(C(=O)c2ccc3oc(-c4ccnc(Cl)c4)nc3c2)C1 (centres undefined)	NIH3T3 tox inconclusive, HEK293 tox inconclusive (no result: FLuc inh-1)
CC(C)c1cc(C(=O)N2CCN(C)[C@@H]3CS(=O)(=O)C[C@@H]32)nc2ncnn12	none
COc1cccc(-c2ccc(-c3nc(C4CCOC4)no3)o2)c1 (centres undefined)	NIH3T3 tox inconclusive, FLuc inh-1 4.47µM, HEK293 tox inconclusive | FLuc SDR -ATP inactive | FLuc SDR ATP inactive | FLuc inh-2 inconclusive
Cc1noc2c(NC3CCN(C)CC3)cc(-c3cccnc3)nc12	NIH3T3 tox inconclusive, HEK293 tox inconclusive
COc1ccc(OCc2cc(C(=O)N3C[C@H]4CC[C@H]3C4)n[nH]2)c(Cl)c1	NIH3T3 tox inconclusive, FLuc inh-1 8.9µM, HEK293 tox inconclusive | FLuc SDR -ATP inactive | FLuc SDR ATP inactive | FLuc inh-2 inactive
COc1ccc2[nH]c(C[C@@H]3C[C@@H](C(C)C)[C@H](CN)C=C3C)nc2n1	NIH3T3 tox inconclusive, HEK293 tox inconclusive
Cc1c(NC(=O)c2ccc(I)o2)cccc1-c1nc2ccccc2s1	none (no result: SNCA viab count, IP6K1 inh, NIH3T3 tox, FLuc inh-1, SNCA expr inhib, HEK293 tox) | FLuc SDR -ATP inactive | FLuc SDR ATP inactive | FLuc inh-2 7µM
c1ccc(-c2noc(-c3nc(C4CC4)no3)n2)cc1	FLuc inh-1 2.5µM, HEK293 tox inconclusive | FLuc SDR -ATP inactive | FLuc SDR ATP inactive | FLuc inh-2 inconclusive
COc1ccc(-c2nc3cc(C)ccc3cc2CN2CC[C@@H](O)C2)cc1OC	NIH3T3 tox inconclusive, HEK293 tox inconclusive
Cc1ccc(NC(=O)Nc2ccc(C)n(CC(=O)NC(C)c3cccnc3)c2=O)cc1 (centres undefined)	FLuc inh-1 1.12µM, HEK293 tox inconclusive | FLuc SDR -ATP 7µM | FLuc SDR ATP inconclusive | FLuc inh-2 1.57µM
CCOc1ccc(NC(=O)Cn2c(C)ccc(NC(=O)Nc3ccc(C)cc3)c2=O)cc1	FLuc inh-1 inconclusive
Cc1ccc2oc(-c3ccc(C)c(NC(=O)/C=C/c4ccc(Cl)cc4)c3)nc2c1	none (no result: NIH3T3 tox, FLuc inh-1, HEK293 tox) | FLuc SDR -ATP inactive | FLuc SDR ATP inactive | FLuc inh-2 inconclusive
O=C1c2cnc(-c3ccsc3)nc2OCCN1c1ccccc1	NIH3T3 tox inconclusive, FLuc inh-1 7.08µM, HEK293 tox inconclusive | FLuc SDR -ATP inconclusive | FLuc SDR ATP inconclusive | FLuc inh-2 inconclusive
CCOC(=O)N1CCN(Cc2nc3cc(NC(=O)c4ccc(OC)cc4)ccc3n2C(C)C)CC1	none (no result: NIH3T3 tox, FLuc inh-1, HEK293 tox)
O=C1CCCCC(CNC(=O)c2nccc3ccccc23)N1 (centres undefined)	none
O=C(Cc1ccc2c(c1)OCCCO2)NC1CCCc2c1[nH]c1ccccc21 (centres undefined)	NIH3T3 tox inconclusive, SNCA expr inhib inconclusive, HEK293 tox inconclusive
C[C@@H]1C(=O)O[C@H]2[C@H]1CC[C@@]1(C)Cc3sc(NC(=O)c4c(F)cccc4F)nc3[C@@H](C)[C@H]21	FLuc inh-1 2.2µM, HEK293 tox inconclusive | FLuc SDR -ATP inactive | FLuc SDR ATP inactive | FLuc inh-2 9.9µM
CCC(CC)COC(=O)[C@H](C)N[P@](=O)(OC[C@H]1O[C@@](C#N)(c2ccc3c(N)ncnn23)[C@H](O)[C@@H]1O)Oc1ccccc1	none (no result: SNCA viab count, IP6K1 inh, NIH3T3 tox, FLuc inh-1, SNCA expr inhib, HEK293 tox) | FLuc SDR -ATP inactive | FLuc SDR ATP inactive | FLuc inh-2 inactive
COc1cccc(-c2cc3c(=O)n(CCNC(=O)c4ccccc4Cl)ccn3n2)c1	FLuc inh-1 13µM, HEK293 tox inconclusive | FLuc SDR -ATP inactive | FLuc SDR ATP inactive | FLuc inh-2 inconclusive
Cc1ccc(S(=O)(=O)Nc2ccc(C)n(CC(=O)N3CCOCC3)c2=O)cc1	none
CCC(=O)Nc1cc(-c2nc3ccccc3s2)c(Cl)cc1Cl	none (no result: NIH3T3 tox, FLuc inh-1, HEK293 tox) | FLuc SDR -ATP inactive | FLuc SDR ATP inactive | FLuc inh-2 inactive
CN1c2cc(C(=O)Nc3cccc(Cl)c3)ccc2C(=O)N2CCCCCC21 (centres undefined)	NIH3T3 tox inconclusive, FLuc inh-1 10µM, HEK293 tox inconclusive | FLuc SDR -ATP inactive | FLuc SDR ATP inactive | FLuc inh-2 inconclusive
COc1cccc(-c2ccc(CN3CCCC3C(=O)NCc3ccc4c(c3)OCO4)cc2)c1 (centres undefined)	NIH3T3 tox inconclusive, HEK293 tox inconclusive (no result: FLuc inh-1)
Cc1c(NC(=O)Cc2ccccc2)cccc1-c1nc2ccccc2s1	none (no result: SNCA viab count, IP6K1 inh, NIH3T3 tox, FLuc inh-1, SNCA expr inhib, HEK293 tox) | FLuc SDR -ATP inconclusive | FLuc SDR ATP inactive | FLuc inh-2 inconclusive
CN1C(=O)C(c2ccccc2)CC12CCN(C(=O)c1ccc(F)cc1F)CC2 (centres undefined)	none
COc1ccc(-c2cc3c(=O)n(CCNC(=O)Cc4cccs4)ccn3n2)cc1	NIH3T3 tox inconclusive, FLuc inh-1 8.9µM, HEK293 tox inconclusive | FLuc SDR -ATP inconclusive | FLuc SDR ATP inconclusive | FLuc inh-2 inconclusive
CCOc1cccc(-c2nc(C3CCOC3)no2)c1 (centres undefined)	FLuc inh-1 12.6µM | FLuc SDR -ATP inactive | FLuc SDR ATP inactive | FLuc inh-2 inactive
CCOc1ccccc1C(=O)Nc1nc2c(s1)CC(C)CC2 (centres undefined)	SNCA expr inhib inconclusive (no result: NIH3T3 tox, FLuc inh-1, HEK293 tox) | FLuc SDR -ATP inactive | FLuc SDR ATP inactive | FLuc inh-2 4.4µM
CCc1ccc(C2=CC(c3cccc(C)c3)n3c(nc4ccccc43)N2)cc1 (centres undefined)	SNCA expr inhib inconclusive (no result: NIH3T3 tox, FLuc inh-1, HEK293 tox) | FLuc SDR -ATP 11µM | FLuc SDR ATP inconclusive | FLuc inh-2 0.88µM

High-throughput results (PubChem)
